Laboratory results taken from PubChem BioAssay (NCATS).
Inconclusive results are not listed. Calls of active or inactive are those of the source. The call rests on the fitted dose curve; in most records, active means well fitted inhibition curve with a large enough effect; inconclusive means small, poorly fitted or top-dose-only effect; inactive means no such curve, though single readings can be large or run the other way.

These compounds were tested on Zika virus NS2B-NS3 protease (linked construct) (assay: Primary screen NINDS Rhodamine qHTS for Zika virus inhibitors (AID 1347160; further: nearly all actives have a fitted effect of over 55% in size)). Conditions: purified NS2B-NS3 protease, Rhodamine110 substrate fluorescence; series mostly up to 57.1 µM; activity change, negative = inhibition: at the top concentration.
Method in brief: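 Enzyme (25 nM, linked NS2B-NS3) was preincubated 15 min with compound in 10 mM Tris-HCl pH 8.0, 0.01% Tween 20. Rhodamine110 substrate (1.5 microM) was then added and fluorescence read at start and after 15 min.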
On the % scale 0 is the no-effect control and ±100 the full control effect.

| SMILES | activity change, negative = inhibition | outcome |
| --- | --- | --- |
| C[C@@H]1C(=O)O[C@H](C)[C@H]1CC(=O)[C@](C)(O)[C@H]1CC[C@@]2(O)C3=CC(=O)[C@@H]4C[C@@H](O)[C@@H](O)C[C@]4(C)C3CC[C@]12C (some centres not stated) | -1.43% [at 33.1 µM] (inactive) |  |
| C[C@@H]1O[C@@H](O[C@@H]2[C@@H](O[C@@H]3O[C@@H](C)[C@H](O[C@@H]4OC[C@H](O)[C@H](O[C@@H]5OC[C@@H](O)[C@H](O)[C@H]5O)[C@H]4O)[C@@H](O[C@@H]4OC[C@](O)(CO)[C@H]4O)[C@H]3O)[C@H](OC(=O)[C@]34CCC(C)(C)C[C@H]3C3=CCC5[C@@]6(C)C[C@H](O)[C@H](O[C@@H]7O[C@H](CO[C@@H]8OC[C@H](O)[C@H](O)[C@H]8O)[C@@H](O)[C@H](O)[C@H]7O)C(C)(C)C6CC[C@@]5(C)[C@]3(C)C[C@H]4O)OC[C@H]2O)[C@H](O)[C@H](O)[C@H]1O (some centres not stated) | 1.34% [at 10.7 µM] (inactive) |  |
| C=C(C(=O)O)C1CC(O)C2(C)CCCC(=C)C2C1 (configuration not stated) | 1.9% (inactive) |  |
| CC1OC(OC2CCC3(C)C(CCC4(C)C3CC=C3C5CC(C)(C)CCC5(C(=O)OC5OC(CO)C(O)C(O)C5O)CCC34C(=O)O)C2(C)C)C(O)C(O)C1O (configuration not stated) | -5.09% [at 15.1 µM] (inactive) |  |
| CCOCCn1nc(CC)c2nc(N3CCC(C(=O)O)CC3)nc(Nc3cc(C)ccn3)c21 | -0.271% (inactive) |  |
| C=CC(C)(CC/C=C(\C)C(=O)OC)OC1OC(COC(=O)CC(C)(O)CC(=O)O)C(OC2OC(CO)C(O)C(O)C2O)C(O)C1O (configuration not stated) | -2.95% [at 15.1 µM] (inactive) |  |
| COc1c(Nc2ncc(Cl)c(N[C@H]3[C@@H](C(N)=O)[C@@H]4C=C[C@H]3C4)n2)ccc2c1CC[C@@H](N1CCOCC1)CC2 | 43.3% (inactive) |  |
| COC(=O)Cc1cc2c(c([N+](=O)[O-])c1)N(C(=O)CC[C@H](N)C(=O)O)CC2 | 24.6% (inactive) |  |
| COC(=O)C[C@H]1C(C)(C)[C@H](OC(C)=O)C2CC3=C4CC(=O)O[C@@H](c5ccoc5)[C@]4(C)CCC3[C@@]1(C)C2=O (some centres not stated) | -1.08% [at 33.1 µM] (inactive) |  |
| CC(Nc1ncnc2nc[nH]c12)c1cc2cccc(Cl)c2c(=O)n1-c1ccccc1 (configuration not stated) | 25.7% (inactive) |  |
| C=C[C@H]1[C@H](O[C@@H]2O[C@H](CO)[C@@H](O)[C@H](O)[C@H]2O)OC=C(C(=O)OC)[C@H]1CC(=O)O |  | inactive [at 33.1 µM] |
| Oc1ccc(CNc2ccccc2F)c2cccnc12 | -3.1% (inactive) |  |
| COc1cc(-c2ncn(/C=C\C(=O)OC(C)C)n2)cc(C(F)(F)F)c1 | 8.6% (inactive) |  |
| CC1(C)C=CN2C(=O)C3=CCCN3C(=O)[C@@H]2C[C@@]12Nc1ccccc1C2=O | -15.4% [at 33.1 µM] (inactive) |  |
| CCS(=O)(=O)N1CCN(c2ccc(Nc3ncc(C(N)=O)c(NC4CC4)n3)cc2)CC1 | 29.1% (inactive) |  |
| CC1=C(CO)C(=O)O[C@@H]([C@@H](C)[C@H]2CC[C@H]3[C@@H]4C[C@H]5O[C@]56[C@@H](O)C=CC(=O)[C@]6(C)[C@H]4CC[C@]23C)C1 |  | inactive [at 33.1 µM] |
| CC(C)=CC/C=C(\C)[C@H]1CC[C@]2(C)[C@@H]1[C@H](O)C[C@@H]1[C@@]3(C)CC[C@H](O)C(C)(C)[C@@H]3[C@@H](O[C@@H]3O[C@H](CO)[C@@H](O)[C@H](O)[C@H]3O)C[C@]12C | -0.764% (inactive) |  |
